Hit rate of the full screen: of about 320,000 compounds, about 8,000 (2.5%) were called active. The sample holds actives, similar compounds and a random draw of the others, so the mix is not that of the screen. Unmarked numbers belong to inactive results. Cut-off read from the data, not from the text of the source: active = activation above about 47%; inactive = the rest.
What follows are molecules tested against Aryl hydrocarbon receptor (Homo sapiens) (UniProt P35869) (assay: AHR activators, primary screen, cell-based, luminescence, luciferase reporter, human (AID 2796;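 note: 0% = vehicle wells and 100% = reference agonist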)). Conditions: AHR-responsive luciferase reporter cells, at 5 µM, hits give high values.
Sequence of Aryl hydrocarbon receptor (Homo sapiens) (P35869 whole entry, looked up): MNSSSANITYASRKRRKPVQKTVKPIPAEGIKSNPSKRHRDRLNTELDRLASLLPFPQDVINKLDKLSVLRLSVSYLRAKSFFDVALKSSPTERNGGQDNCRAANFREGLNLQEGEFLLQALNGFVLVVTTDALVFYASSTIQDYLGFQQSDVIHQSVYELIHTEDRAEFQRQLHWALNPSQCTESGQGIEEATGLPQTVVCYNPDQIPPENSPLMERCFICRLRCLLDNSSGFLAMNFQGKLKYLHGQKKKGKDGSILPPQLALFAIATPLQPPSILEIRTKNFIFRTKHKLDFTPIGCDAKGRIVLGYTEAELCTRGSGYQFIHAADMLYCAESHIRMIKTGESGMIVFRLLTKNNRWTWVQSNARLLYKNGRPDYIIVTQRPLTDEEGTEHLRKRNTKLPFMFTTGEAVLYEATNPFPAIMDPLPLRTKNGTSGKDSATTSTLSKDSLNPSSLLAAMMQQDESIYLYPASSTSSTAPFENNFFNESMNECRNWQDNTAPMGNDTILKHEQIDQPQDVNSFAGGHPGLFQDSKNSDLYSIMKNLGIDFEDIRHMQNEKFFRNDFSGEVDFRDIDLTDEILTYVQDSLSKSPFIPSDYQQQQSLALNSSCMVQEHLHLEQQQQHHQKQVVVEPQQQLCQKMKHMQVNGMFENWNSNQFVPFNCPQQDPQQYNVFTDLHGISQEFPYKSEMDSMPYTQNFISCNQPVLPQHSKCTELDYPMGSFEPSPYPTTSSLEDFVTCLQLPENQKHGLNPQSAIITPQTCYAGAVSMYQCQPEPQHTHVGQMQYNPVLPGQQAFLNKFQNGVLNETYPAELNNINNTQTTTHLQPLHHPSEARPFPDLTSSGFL
With `COCCNC(=O)CSc1nc2c(n1-c1ccccc1)CCCC2` the activation was -0.48%. With `CCn1c(NC(=O)c2nn(C)cc2Br)nc2ccccc21` the activation was 122% (active). Molecule `Cc1nn(Cc2ccccc2Cl)c(C)c1NC(=O)Cn1nc([N+](=O)[O-])c(Cl)c1C` has an activation of 0.37%. `Cn1ncc2c(N3CCCCC3)nc(NCCCO)nc21` showed an activation of 5.05%. `Fc1ccc(-c2csc(-c3ccc(C4SCCS4)cc3)n2)cc1F` showed an activation of 27.6%. `COC(=O)CN1C(=O)C(O)=C(C(C)=O)C1c1ccc([N+](=O)[O-])cc1` (stereo unspecified) was tested, and the activation was 0.71%. In the case of `C[C@H](CO)N1C[C@H](C)[C@H](CN(C)C(=O)Nc2ccc(C(F)(F)F)cc2)Oc2c(NC(=O)c3ccncc3)cccc2C1=O`, the activation is reported as 5.42%. Molecule `O=C(Nc1cccc(NC(=O)c2ccccc2[N+](=O)[O-])c1)c1ccccc1Cl` has an activation of 8.43%. For `O=C(CCC(=O)N/N=C/c1ccc(Br)o1)N/N=C/c1ccc(Br)o1`, the activation was 4.48%. In the case of `COc1ccc(S(=O)(=O)N2CCOCC2)cc1NC(=O)CSc1ncnc2ccccc12`, the activation is reported as 13.1%. In the case of `COc1ccc(C(=O)NC(=S)Nc2ccc(Cl)cn2)cc1OC`, the activation is reported as 5.66%. For `Cc1cc(Nc2ccc(N3CCOCC3)cc2)c2cccc(C)c2n1`, the activation was 8.99%. `Cc1ccc(-n2nc3c(c2NC(=O)CCC2CCCCC2)CS(=O)C3)cc1` (stereo unspecified) was tested, and the activation was 18.5%. In the case of `COc1ccccc1NC(=O)[C@H](COCc1ccccc1)NC(=O)OC(C)(C)C`, the activation is reported as 13.7%. For `CN(C)c1nc(Nc2ccc(Cl)c(Cl)c2)nc(N(C)C)n1`, the activation was 130% (active). `CC(C)CC(=O)c1c[nH]c(C(=O)NCc2ccccc2)c1` was tested, and the activation was 5.43%. `O=C1Nc2ccccc2/C1=C/c1ccnc2ccccc12` showed an activation of 8.16%. `COc1cc(NC(=O)COC(=O)CSc2ccc3ccccc3c2)c(C)cc1[N+](=O)[O-]` was tested, and the activation was 60% (active). For `Cc1ccc(NC(=O)CSCC(=O)Nc2sccc2C#N)cc1`, the activation was 25.5%. Work on `Cc1ccc(C2CCN(C(=S)Nc3cccc(Cl)c3)C2)cc1` (stereo unspecified) yielded an activation of 0.22%. In the case of `O=C(N/N=C/c1c(Cl)[nH]c2ccccc12)c1sc2ccccc2c1Cl`, the activation is reported as 74.3% (active). Molecule `CCN1CN(Cc2ccccc2)CNC1=S` has an activation of 2.74%. With `COc1ccc(CNc2nc(NCc3ccc(OC)cc3)c3ncn(C4CCCC4)c3n2)cc1` the activation was 5.12%. In the case of `O=C1C(=O)N(c2ccccc2)c2ccccc21`, the activation is reported as 0.42%. In the case of `O=C(CCN1C(=O)c2ccccc2C1=O)NCCCn1ccnc1`, the activation is reported as 6.16%. `CN(C)S(=O)(=O)Oc1ccccc1C(=O)Nc1ccccc1Cl` was tested, and the activation was 106% (active). In the case of `CCc1ccc(C(=O)OCC(=O)NCC(F)(F)F)cc1`, the activation is reported as 1.13%. For `O=C1CCN(Cc2ccc([N+](=O)[O-])cc2)CCN1[C@H](CO)Cc1ccccc1`, the activation was 0.87%. In the case of `CCC(C)NC(=O)C1CCC(=O)N1Cc1ccc(C)cc1` (stereo unspecified), the activation is reported as 4.04%. For `Cc1ccc(Nc2nc(CSc3nnnn3-c3ccccc3)cc(=O)[nH]2)cc1`, the activation was 73.4% (active). `CNc1ccc([N+](=O)[O-])cc1C(=O)O` showed an activation of -2.24%. In the case of `Cc1ccc(C(=O)N/C(=C\c2cccs2)C(=O)NCCc2ccccn2)cc1C`, the activation is reported as 0.25%. In the case of `Cc1nc(NC(CC(C)C)C(=O)O)c2nc(C)oc2n1` (stereo unspecified), the activation is reported as 1.08%. For `C/C(=N\NC(=O)c1cccnc1)c1ccc(-n2ccnc2)cc1`, the activation was 94.3% (active). With `CCCNC(=O)C(=O)Nc1cc2c3c(c1)CCC(=O)N3CCC2` the activation was 28.5%. Work on `OC(COCCC12CC3CC(CC(C3)C1)C2)CN1CCCCC1` (stereo unspecified) yielded an activation of 0.68%. Molecule `O=C(NC1CCCC1)C(c1c(F)cccc1Cl)N(C(=O)c1csnn1)C1CC1` (stereo unspecified) has an activation of 1.3%. With `Cc1ccc2c(Cl)c(C(=O)Nc3nn[nH]n3)sc2c1` the activation was 1.09%. `COc1cccc(NC(=O)[C@H](Cc2c[nH]c3ccccc23)NC(=O)[C@@H]2Cc3ccccc3CN2)c1` gave an activation of 8.95%. `Cc1cc2nc(-c3ccc(NC(=O)c4cccnc4)cc3)oc2cc1C` gave an activation of -6.99%. In the case of `COC(=O)c1[nH]c2ccccc2c1NC(=O)CN1CCCc2ccccc21`, the activation is reported as 74.4% (active). In the case of `Cc1cc(/C=C2/NC(=O)NC2=O)c(C)n1-c1cccnc1`, the activation is reported as 26.3%. Work on `CSc1nc(C)nc2c1c(=O)n(C)c(=O)n2C` yielded an activation of 7.77%. For `O=c1[nH]c(-c2cccs2)nc2ccccc12`, the activation was 71.2% (active). Work on `CN(CC(=O)Nc1ccc(F)cc1)CC(=O)N1CCCCC1` yielded an activation of 3.11%. `Cc1ccc(C(=O)N(CC(=O)NC2CCCC2)c2ccc(F)cc2)s1` gave an activation of 2.22%. For `CCc1nc2sc(C(=O)O)c(N)c2c2c1CCCC2`, the activation was 0.64%. `COC(=O)c1cc(C(=O)OCC(=O)Nc2cc(C)on2)cc([N+](=O)[O-])c1` showed an activation of 0.26%. In the case of `O=[N+]([O-])c1cccc(/C([O-])=C(/C(=S)Nc2ccccc2F)[n+]2ccccc2)c1`, the activation is reported as 49.5% (active). `O=C(Nc1ccccc1F)c1ccc2c(c1)OCO2` was tested, and the activation was 7.6%. For `O=C1N(c2ccc(Cl)cc2)C(c2ccc(Cl)cc2)N2CCCN12` (stereo unspecified), the activation was 54.2% (active). Work on `CC(Sc1nncn1C)C(=O)NCCC1=CCCCC1` (stereo unspecified) yielded an activation of -0.01%. With `CC(C)(C)C(=O)OCc1nc(-c2ccc(O)c(O)c2)cs1` the activation was 4.13%. `CSc1ccccc1NC(=O)c1cc(Cl)sc1Cl` showed an activation of 0.71%. Molecule `CCN(C(=O)Cc1nc(N)n[nH]1)C1(C(=O)Nc2ccccc2)CCCCC1` has an activation of 1.44%. Work on `Cc1nc(Cl)c2oc3ccccc3c2n1` yielded an activation of 4.72%. In the case of `CCOC(=O)C1CN(S(=O)(=O)c2ccc(OC)cc2)c2cc(Cl)ccc2O1` (stereo unspecified), the activation is reported as 1.38%. Work on `CCOc1ccccc1C1NC(=O)NC(C)=C1C(=O)OCc1ccco1` (stereo unspecified) yielded an activation of -1.31%. In the case of `O=C(COc1ccccc1)Nc1ccc(C(=O)N2CCCC2)cc1`, the activation is reported as -2.51%. Molecule `COc1cccc2sc(N(CCCN(C)C)C(=O)C(c3ccccc3)c3ccccc3)nc12` has an activation of -0.96%. Molecule `OCc1ccc(-c2ccccc2)c(-c2ccccc2)c1` has an activation of -2.37%. For `O=C(Nc1ccccc1)Nc1nc2ccccc2s1`, the activation was 74.5% (active). Work on `CCCn1c(C(O)c2ccc(OCC)cc2)nc2ccccc21` (stereo unspecified) yielded an activation of 0.65%. With `Cc1ccc(CNC(=O)CC2Sc3ccccc3NC2=O)cc1` (stereo unspecified) the activation was 4%. Work on `COc1cc(C)nc(N2CCCC(C(=O)NCC(C)C)C2)n1` (stereo unspecified) yielded an activation of 5.81%. In the case of `OCc1n[nH]c(CO)n1`, the activation is reported as -0.81%. `CN1CCN(S(=O)(=O)c2cccc(C(=O)Nc3sccc3C#N)c2)CC1` showed an activation of 3.96%. `CC(=O)NC(CC(=O)Nc1ccc(S(=O)(=O)N2CCOCC2)cc1)c1ccccc1` (stereo unspecified) gave an activation of 0.88%. For `CCN1CCN(C(=O)c2cc3cc4ccc(OC)cc4nc3s2)CC1`, the activation was 2.17%. With `C=CCNC(=O)CSc1nc2sc(C)c(C)c2c(=O)[nH]1` the activation was 107% (active). For `Clc1ccc(-c2nnc(SCc3nc4ccccc4s3)o2)cc1`, the activation was 18.2%. Molecule `COc1cc(/C=N/NC(=O)CNC(=O)c2ccncc2)ccc1OC(C)=O` has an activation of 0.59%. In the case of `CCCc1c(C(=O)Nc2ccc(F)cc2)cnn1-c1ccccc1`, the activation is reported as 69.9% (active). Molecule `FC(F)(F)c1cc(C(F)(F)F)c2ccc(N3CCN(c4ccccc4)CC3)nc2n1` has an activation of 3.17%. `COc1ccc2nc(Nc3nc(-c4ccncc4)cs3)sc2c1` was tested, and the activation was 107% (active). Work on `Cc1ccsc1C(=O)NC1CCCCC1C` (stereo unspecified) yielded an activation of -0.06%. `COc1ccc(OC)c2sc(NC(=O)C3COc4ccccc4O3)nc12` (stereo unspecified) was tested, and the activation was 50.9% (active). Molecule `COCCSc1nnc(NC(=O)CCS(=O)(=O)Cc2ccccc2)s1` has an activation of 22.7%. `COc1ccc(C2=Nc3cc(C)ccc3OC2)cc1` was tested, and the activation was 30.2%. With `O=C(NCCCn1ccnc1)c1cc(Br)c(Br)s1` the activation was 57.3% (active). Molecule `N#CCC(=O)NC(=O)NCC1CC1` has an activation of 3.61%. In the case of `Cc1cc2c(cc1S(=O)(=O)NCc1ccc(Cl)cc1)OCC(=O)N2`, the activation is reported as 1%. `C/C(=N\NC(=S)NCc1ccccc1)C1CCCCC1` was tested, and the activation was 3.74%. Molecule `CCN(CC(=O)NC1CCS(=O)(=O)C1)c1nc(-c2cccnc2)nc2ccccc12` (stereo unspecified) has an activation of 1.86%. In the case of `Cc1c(-c2ccccc2)n[nH]c1C(=O)N=Nc1c(O)[nH]c2ccccc12`, the activation is reported as -6.16%. `CC(C)OCCCNC(=S)N1CCC(C(=O)c2ccc3c(c2)OCCO3)CC1` was tested, and the activation was 1.57%. `COc1ccccc1OCc1nc2ccccc2s1` was tested, and the activation was 45.1%. With `COc1cccc(OCc2cc(/C=N/NC(=O)c3nc(Cl)c(Cl)c(N)c3Cl)ccc2OC)c1` the activation was 73.8% (active). With `COc1ccc(N2CC(C(=O)NCCN3C(=O)S/C(=C\c4cccnc4)C3=O)CC2=O)c(OC)c1` (stereo unspecified) the activation was -0.14%. In the case of `O=C(Nc1ccc(C2CC2(Cl)Cl)cc1)c1cccc([N+](=O)[O-])c1` (stereo unspecified), the activation is reported as 96.3% (active). Work on `O=C(NCc1cccnc1)C(=O)Nc1nc(-c2ccccc2)cs1` yielded an activation of 8.85%. In the case of `COc1cc(NC(=O)Nc2ccc(C)cc2)cc([N+](=O)[O-])c1`, the activation is reported as 61.8% (active). In the case of `CC(C)[C@H](NC(=O)N1c2ccccc2NC(=O)[C@@H]1C(C)C)C(=O)N[C@H](C(=O)O)c1ccccc1`, the activation is reported as 0.48%. `O=C(CCNS(=O)(=O)c1ccccc1C(F)(F)F)NCc1ccc2c(c1)OCO2` gave an activation of 4.67%. For `CCC(C)(C(=O)NC1CCCCC1)N(C)C(=O)c1ccc2c(c1)OCO2` (stereo unspecified), the activation was -0.09%. For `COc1ccc(C)cc1Nc1nc(C)nc2c1oc1ccccc12`, the activation was 13.4%.

Reference: PubChem BioAssay AID2796 (The Scripps Research Institute Molecular Screening Center, 2010)
